PubChem BioAssay (Tox21)
Where “and” joins values, the source holds several entries; their conditions need not be identical. Identical values can stand only once. Inconclusive results are not listed. Where a call stands in place of a potency, no number is given. More than one record can exist for a structure, and the calls need not agree. Calls of active or inactive are those of the source. Unless noted, calls come from the whole dose curve; as a rule, active = well fitted curve in the direction sought with a large enough effect in the repeat runs; inconclusive = weak or mixed curves; inactive = no such curve, though single readings can be large; an effect the other way counts as inactive or inconclusive.

Legend:
[1] = qHTS assay to identify small molecule agonists of the vitamin D receptor (VDR) signaling pathway - cell viability counter screen (AID 743224); note: nearly all actives have a fitted effect of over 50% in size; note: potency is the fitted concentration of half-maximal effect
In short: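 VDR-bla cells, 4 h after plating, exposed to compounds for 16 h at 37C; viability then read in the same wells as CellTiter-Glo luminescence after 30 min at room temperature, following the bla FRET read.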

[2] = qHTS assay to identify small molecule antagonists of the vitamin D receptor (VDR) signaling pathway - cell viability counter screen (AID 743225); note: nearly all actives have a fitted effect of over 50% in size
In short: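 Read-out: CellTiter-Glo luminescence measured 30 min after reagent addition at room temperature. Cells were VDR-bla HEK 293T exposed 16 h at 37C, 5% CO2, to compound with 3 nM final calcitriol agonist.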

[3] = qHTS assay to identify small molecule agonists of the NFkB signaling pathway (AID 1159509; active = well fitted curve in the direction sought with a large enough effect in the signal ratio in the repeat runs, not every such curve was filed as active; the % refers to the signal ratio; note: series mostly up to about 61 µM)
In short: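 ME-180 NFkB-bla, 2,000 cells/well, overnight plating; cpd pinned in DMSO, 5 h 37 C; B/G FRET substrate 1.5 h RT; ex 405, em 460/530 nm.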

[4] = qHTS assay to identify small molecule agonists of the NFkB signaling pathway - cell viability counter screen (AID 1159515; calls by dose curve; note: series mostly up to about 61 µM; nearly all actives have a fitted effect of over 55% in size)
In short: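 NFkB-bla ME-180 cells, 2,000/well, plated overnight at 37 C; compound added for 5 hr at 37 C. Viability read in the same wells as the bla reporter, by CellTiter-Glo luminescence after 30 min at room temperature.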

[5] = qHTS assay to identify small molecule agonists of the endoplasmic reticulum stress response signaling pathway - cell viability counter screen (AID 1159517; calls by dose curve;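 note: HeLa cells carrying an ER stress response element beta-lactamase reporter; series mostly up to about 61 µM; nearly all actives have a fitted effect of over 50% in size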)
In short: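 HeLa cells carrying an ESRE-driven beta-lactamase reporter receive compound for 5 hr at 37 C. Cell viability is then gauged with CellTiter-Glo by luminescence, 30 min at room temperature.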

[6] = biological target: Nuclear receptor ROR-gamma (Homo sapiens) (UniProt P51449); experiment: qHTS assay to identify small molecule antagonists of the retinoid-related orphan receptor gamma (ROR-gamma) signaling pathway (AID 1159521; note: nearly all actives have a fitted effect of over 50% in size; note: potency is the fitted concentration of half-maximal effect)
In short: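 CHO Tet-on RORγ, RORE-luc reporter. Cpd 2 h pre-incubation, then dox hyclate 1 uM final, 16 h, 37 C/5% CO2. ONE-Glo luminescence; decrease = antagonist.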

[7] = qHTS assay to identify small molecule agonists of the AP-1 signaling pathway - cell viability counter screen (AID 1159525; calls by dose curve; note: nearly all actives have a fitted effect of over 55% in size)
In short: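 Luminescent ATP readout (Cell Titer Glo, 30 min RT), normalised to DMSO and tetra n-octyl ammonium bromide controls. Cells were ME-180 AP-1-bla in 0.5% dialyzed FBS Opti-MEM, with a 5 h, 37 °C compound exposure.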

[8] = qHTS assay to identify small molecule agonists of the AP-1 signaling pathway (AID 1159526; calls by dose curve)
[9] = biological target: Retinoic acid receptor RXR-alpha (Homo sapiens) (UniProt P19793); experiment: qHTS assay to identify small molecule agonists of the RXR signaling pathway (AID 1159527; calls by dose curve; note: nearly all actives have a fitted effect of over 35% in size)
In short: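 Read-out: beta-lactamase FRET ratio (405 nm excitation, 460 and 530 nm emission) after 2 hr substrate loading at room temperature. Cells were RXR-alpha-UAS-bla HEK 293T treated with compounds for 16 hr in 2% charcoal-stripped FBS medium.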

[10] = qHTS assay to identify small molecule agonists of the RXR signaling pathway - cell viability counter screen (AID 1159529); note: nearly all actives have a fitted effect of over 50% in size; note: potency is the fitted concentration of half-maximal effect
In short: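 HEK 293T RXRa-bla cells, 2% CS-FBS; 5 h settle; cpd 16 h 37 C, 5% CO2; CellTiter-Glo 30 min RT, luminescence. Tetraoctyl ammonium bromide as positive control.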

[11] = qHTS assay to identify small molecule antagonists of the retinoid acid receptor (RAR) signaling pathway - cell viability counter screen (AID 1159551); note: nearly all actives have a fitted effect of over 35% in size; note: potency is the fitted concentration of half-maximal effect
In short: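 C3RL4 RARE-luciferase cells, 1,000/well, incubated overnight, then dosed with compound plus 1 uM retinol (final). After 6 hr at 37 C, viability read by CellTiter-Glo ATP luminescence following 30 min at room temperature.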

[12] = qHTS assay to identify small molecule antagonists of the retinoic acid receptor (RAR) signaling pathway (AID 1159552; note: nearly all actives have a fitted effect of over 50% in size)
In short: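 Cells of the C3RL4 line were seeded, incubated overnight, then dosed with compounds in DMSO followed immediately by retinol (1 uM final). Six hours later luciferase detection reagent went in; signal was measured after 30 min at RT.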

[13] = qHTS assay to identify small molecule agonists of the retinoic acid receptor (RAR) signaling pathway (AID 1159553)
In short: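 C3RL4 RARE-luciferase cells were seeded at 1,000/well and grown overnight at 37 C, then exposed to compounds for 6 hr at 37 C, 5% CO2. Luciferase reagent was added and luminescence was read after 30 min at room temperature.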

[14] = qHTS assay to identify small molecule antagonists of the retinoid-related orphan receptor gamma (ROR-gamma) signaling pathway - cell viability counter screen (AID 1159520); note: nearly all actives have a fitted effect of over 50% in size
In short: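 Cytotoxicity was read from cellular ATP (CellTiter-Glo luminescence) after 16 hr at 37 C with 1 uM doxycycline induction. The inducer was added 2 hr after compound transfer to Tet-on ROR gamma CHO cells.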

[15] = qHTS assay to identify small molecule antagonists of the estrogen related receptor (ERR) signaling pathway - cell viability counter screen (AID 1224818);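 note: series mostly up to about 46 µM; viability measured after 17.5 h of compound exposure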
In short: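 ERR cells, 2,000 per well, compound added after 6 h and incubated 17.5 h at 37 C. Viability read by CellTiter-Fluor fluorescence after a further 30 min at 37 C.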

[16] = qHTS assay to identify small molecule antagonists of the estrogen related receptor (ERR) signaling pathway (AID 1224819)
In short: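 ERR reporter cell line (NTP) plated at 2,000 cells/well, settled 6 h at 37C/5% CO2, then exposed to LOPAC compounds for 18 h at 37C. One-Glo luciferase luminescence read after 30 min at room temperature.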

[17] = qHTS assay to identify small molecule agonists of the estrogen related receptor (ERR) signaling pathway (AID 1224820)
In short: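 Cells: ERR line from NTP, 2,000/well. Pre-incubation 6 h, 37 C/5% CO2. Compound (DMSO) pin transfer, 18 h 37 C. One-Glo, 30 min RT, luminescence.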

[18] = tested on: estrogen-related receptor alpha (ERRalpha) with PGC-1alpha coactivator, human; experiment: qHTS assay to identify small molecule antagonists of the estrogen related receptor signaling pathway with the pleiotropic PPARgamma coactivator (PGC) (AID 1224821; calls by dose curve)
In short: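 Luminescent read-out (One-Glo, 30 min at room temperature) following 18 h treatment of PGC/ERR cells at 37 C with compounds delivered in DMSO. Cells had settled 6 h at 37 C/5% CO2 before dosing.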

[19] = qHTS assay to identify small molecule agonists of the estrogen related receptor signaling pathway with the pleiotropic PPARgamma coactivator (PGC) (AID 1224823)
In short: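 Steps: plate PGC/ERR cells at 2,000 cells/well; incubate 6 h, 37 C/5% CO2; pin-transfer compounds (DMSO); incubate 18 h, 37 C; add One-Glo; 30 min RT; read luminescence.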

Chain of Retinoic acid receptor RXR-alpha (Homo sapiens) (P19793 whole entry, looked up): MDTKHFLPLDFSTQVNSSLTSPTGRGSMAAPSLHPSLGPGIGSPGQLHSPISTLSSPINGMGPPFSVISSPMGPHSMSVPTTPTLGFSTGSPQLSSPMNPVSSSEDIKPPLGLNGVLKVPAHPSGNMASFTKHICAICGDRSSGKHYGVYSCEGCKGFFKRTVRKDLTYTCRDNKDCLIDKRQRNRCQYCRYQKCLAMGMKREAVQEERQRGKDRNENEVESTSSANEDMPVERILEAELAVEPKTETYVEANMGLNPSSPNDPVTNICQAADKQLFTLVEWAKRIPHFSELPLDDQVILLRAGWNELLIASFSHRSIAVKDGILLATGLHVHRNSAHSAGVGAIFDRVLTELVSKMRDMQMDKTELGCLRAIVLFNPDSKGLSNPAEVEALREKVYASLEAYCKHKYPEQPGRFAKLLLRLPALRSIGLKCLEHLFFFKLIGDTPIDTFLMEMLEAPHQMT

Row | Compound | Potency [1] | Potency [2] | outcome [3] | Potency [4] | Potency [5] | Potency [6] | Potency [7] | outcome [8] | Potency [9] | Potency [10] | Potency [11] | Potency [12] | Potency [13] | Potency [14] | outcome [15] | outcome [16] | outcome [17] | Potency [18] | outcome [19]
1 | COC(=O)C(Br)CBr (stereo not drawn) | inactive | inactive | inactive | inactive | inactive | inactive | inactive | inactive | inactive | inactive | inactive | inactive | inactive | – | – | – | – | – | –
2 | O=S(=O)(Cl)c1ccccc1 | inactive | inactive | inactive | inactive | inactive | – | inactive | inactive | – | inactive | inactive | inactive | inactive | inactive | – | – | – | – | –
3 | O=NN1CCCCCC1 | inactive | – | inactive | inactive | inactive | – | inactive | inactive | – | inactive | inactive | inactive | inactive | inactive | – | – | – | – | –
4 | Cc1ccccc1CCl | inactive | inactive | inactive | inactive | inactive | inactive | – | inactive | – | inactive | inactive | inactive | inactive | inactive | – | – | – | – | –
5 | ClC=C(Cl)Cl | inactive | inactive | inactive | inactive | inactive | inactive | inactive | inactive | – | inactive | inactive | – | – | inactive | – | – | – | – | –
6 | O=C(N[C@H](c1ccccc1)[C@@H]1CN2CCC1CC2)c1c(Cl)ccc(C(F)(F)F)c1Cl | – | – | inactive | inactive | inactive | – | inactive | – | – | inactive | inactive | – | – | inactive | – | – | – | – | –
7 | CC(=O)[C@H]1CC[C@H]2[C@@H]3CC[C@H]4C[C@](C)(O)CC[C@]4(C)[C@H]3CC[C@]12C | inactive | inactive | inactive | inactive | inactive | – | inactive | – | inactive | inactive | inactive | – | – | inactive | inactive | inactive | inactive | inactive | inactive
8 | CCOc1ccc(C(C)(C)COCc2cccc(Oc3ccccc3)c2)cc1 | inactive | – | inactive | inactive | inactive | inactive | inactive | inactive | – | inactive | inactive | – | – | inactive | – | – | – | – | –
9 | CCOP(=S)(OCC)Oc1nc(Cl)c(Cl)cc1Cl | inactive | inactive | inactive | inactive | inactive | 27.4 µM (active) and inactive | inactive | – | – | 21.9 µM (active) and 49 µM (active) | 61.3 µM (active) and inactive | – | – | inactive | – | – | – | – | –
10 | O=C1C(Cl)C(CCl)CN1c1cccc(C(F)(F)F)c1 (stereo not drawn) | inactive | inactive | inactive | inactive | inactive | – | inactive | inactive | – | – | inactive | – | – | inactive | – | – | – | – | –
11 | O=[N+]([O-])c1ccccc1CCl | inactive | inactive | inactive | inactive | inactive | inactive | inactive | – | inactive | inactive | inactive | – | – | inactive | – | – | – | – | –
12 | OC(c1ccc(Cl)cc1)(c1ccc(Cl)cc1)c1cccnc1 | – | – | inactive | inactive | inactive | 54.5 µM (active) | inactive | – | – | inactive | inactive | inactive | inactive | inactive | – | – | – | – | –
13 | CCCCCCCCCC(=O)O[C@H]1CC[C@H]2[C@@H]3CCC4=CC(=O)CC[C@@H]4[C@H]3CC[C@]12C | – | – | inactive | inactive | inactive | inactive | inactive | inactive | – | inactive | inactive | inactive | inactive | – | – | – | – | – | –
14 | CCCCN(N=O)C(=N)N[N+](=O)[O-] | inactive | inactive | inactive | inactive | inactive | – | inactive | – | inactive | – | inactive | – | inactive | – | – | – | – | – | –
15 | O=S1OC[C@@H]2[C@H](CO1)[C@]1(Cl)C(Cl)=C(Cl)[C@@]2(Cl)C1(Cl)Cl (stereo partly drawn) | 49 µM (active) | inactive | inactive | inactive | – | 54.5 µM (active) | – | – | – | 49 µM (active) | inactive | inactive | – | inactive | – | – | – | – | –
16 | CS/C(C)=N/OC(=O)N(C)SN(C)C(=O)O/N=C(\C)SC | inactive | inactive | inactive | inactive | inactive | – | inactive | – | – | 49 µM (active) | – | – | – | – | – | – | – | – | –
17 | Cl/C=C\C[N+]12CN3CN(CN(C3)C1)C2 | inactive | – | inactive | inactive | inactive | inactive | inactive | inactive | – | inactive | inactive | – | – | – | – | – | – | – | –
18 | CCOP(=S)(OCC)Oc1cc(Cl)c(Br)cc1Cl | – | inactive | inactive | inactive | – | inactive | inactive | – | – | – | inactive | inactive | inactive | inactive | – | – | – | – | –
19 | CCCN(CCCl)c1c([N+](=O)[O-])cc(C(F)(F)F)cc1[N+](=O)[O-] | – | inactive | inactive | inactive | inactive | – | – | – | – | inactive | inactive | – | inactive | – | – | – | – | – | –
20 | CC(C)(C)c1cc([N+](=O)[O-])cc([N+](=O)[O-])c1O | – | – | inactive | inactive | inactive | 6.09 µM (active) | inactive | – | – | inactive | inactive | – | – | – | – | – | – | – | –
